The results in this text go back to PubChem BioAssay AID1117362 (Southern Research Institute, 2015).

About 100 (2.8%) of roughly 3,600 compounds were called active.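 How the source made its calls: active means inhibition above 30% at one or more concentrations, seen consistently on every test date; inconclusive means results that disagree between repeat test dates; inactive means the rest.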 These entries were drawn from the full list.

A short description of this experiment: GST-antibody interaction or FRET quenching – biochemical, TR-FRET, artefact control for Vif-APOBEC3G degradation inhibitor project, dose response (AID 1117362).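 Further: biotinylated GST protein used in place of GST-Vif 1-94 and biotin-A3G peptide; detects fluorescence quenchers or blockers of GST binding to anti-GST antibody.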 Particulars: TR-FRET counter screen, biotin-GST/anti-GST signal; series mostly up to 100 µM. Background: TR-FRET usually uses a lanthanide donor and a delayed reading to cut background.
With `Cc1cc(C)nc(N2CCC(C(=O)O)CC2)n1`, the IC50 entry was “inactive”.
The value for `O=C(c1cc(-c2ccco2)on1)N1CCN(c2ccccc2)CC1` was “inactive”; that for `O=C(C1CCCN1S(=O)(=O)c1cccc2cccnc12)N1CCN(c2ccccc2)CC1` (configuration not stated) was “inactive”; that for `COc1ccc2[nH]c(=O)c(CN(Cc3ccco3)C(c3nnnn3Cc3ccccc3)C(C)C)cc2c1` (configuration not stated) was “inactive”.
The value for `Cc1cc2ccccc2n1CCNC(=O)C1CCCCC1` was “inactive”; that for `CSc1nc(N(CCO)CCO)c2sc3nc(-c4ccco4)c4c(c3c2n1)CCC4` was “inactive”.
The value for `COc1ccc(-n2c(C)cc(C(=O)CSc3nn4c(=O)c(C(C)(C)C)nnc4s3)c2C)cc1` was “inactive”.
Take `CCc1ccccc1NC(=O)c1cccc(NC(=O)/C=C/c2ccco2)c1`: the IC50 entry was “inactive”.
The value for `CCOc1ccc2[nH]c(=O)c(CN(Cc3ccco3)C(=O)c3ccc(Br)cc3)cc2c1` was “inactive”.
The value for `O=C(COC(=O)/C=C/c1ccco1)Nc1ncc(C(F)(F)F)cc1Cl` was “inactive”.
The entry for `COCc1cc(C)nc(NCCO)c1C#N` is “inactive”.
On to `Cc1ccc(C2SCC(=O)N2Cc2cn3ccsc3n2)o1` (configuration not stated), for which the IC50 result was “inactive”.
The value for `O=C(O)/C=C/C(=O)Nc1cccnc1` was “inactive”.
As for `Cc1cc(C(=O)CSc2nc3ccccc3c(=O)[nH]2)c(C)n1C`, the IC50 result was “inactive”.
The entry for `CCOC(=O)c1cnn2c(N)c(C#N)nnc12` is “inactive”; for `COC(=O)C1=C(C)NC(=O)/C1=C\c1cccs1` it is “inactive”; for `Cc1nc2ncccn2c1-c1csc(NCc2ccco2)n1` it is “inactive”.
Take `CCOC1(OCC)N=C(N)C2(C#N)C(c3cccc(OC)c3OC)C12C#N` (configuration not stated): the IC50 result was “inactive”.
The entry for `Cc1nn(-c2ccccc2)c2sc(C(=O)N3CCc4ccccc4C3)cc12` is “inactive”; for `CCC(=O)N1N=C(c2ccc(NS(C)(=O)=O)cc2)CC1c1ccc(C)cc1` (configuration not stated) it is “inactive”.
For the compound `FC(F)(F)c1cc(-c2ccco2)nc(NCc2cccnc2)n1`, the IC50 result is “inactive”.
For `COC(=O)\C(C(C)=O)=C(/C=C/C=C/C=C/N(C)C)N(C)C`, the IC50 entry was “inactive”.
The value for `O=C(CCN1C(=O)/C(=C/c2cccs2)SC1=S)NC1=NCCS1` was “inactive”; that for `O=C(CCCCCN1C(=O)CCC1=O)Nc1ccc(Cl)c(C(F)(F)F)c1` was “inactive”; that for `Cc1ccc2cc(C(c3nnnn3Cc3ccccc3)N3CCc4ccccc43)c(=O)[nH]c2c1` (configuration not stated) was “inactive”.
The figure for `C[c-]1[c-](C)[c-](C)[c-](C)[c-]1C.[Fe].c1cc2nccc(N3CCCC3)[c-]2c1` (configuration not stated) is 28 µM (active); for `COc1ccc(-c2ccc(C#N)c(SCC(=O)Nc3sc4c(c3C#N)CCC4)n2)cc1OC` it is “inactive”.

One may read the IC50 as the concentration needed to halve the response being measured.
